Experimental data reported in PubChem BioAssay (Tox21).
Inconclusive results are not listed. Active and inactive are the calls of the source. Unless noted, calls follow the shape of the dose curve; as a rule, active = well fitted curve in the direction sought with a large enough effect in the repeat runs; inconclusive = weak or mixed curves; inactive = no such curve, though single readings can be large; an effect the other way counts as inactive or inconclusive.

Key:
[1] = A CellTox Green Cytotoxicity Assay to monitor cytotoxicity in HepG2 cells - 8 hour (AID 1224890); also: nearly all actives have a fitted effect of over 45% in size
Method in brief: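 Using 1536-well format, dye-containing HepG2 suspension was seeded, allowed 5 h at 37 C/5% CO2, dosed by pintool with compounds, positive and negative controls, and imaged for fluorescence across 40 h.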

[2] = qHTS assay to identify small molecule antagonists of the estrogen receptor alpha (ER-alpha) signaling pathway using the BG1 cell line in the presence of 0.1 nM 17-beta-estradiol - cell viability counter screen (AID 1259241); also: nearly all actives have a fitted effect of over 40% in size
Method in brief: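 Live-cell protease activity (CellTiter-Fluor fluorescence, 30 min) was read in the same wells after VM7Luc4E2 cells had been exposed to compounds with 0.1 nM 17beta-estradiol for 22 hr at 37C.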

[3] = qHTS assay to identify small molecule antagonists of the androgen receptor (AR) signaling pathway using the MDA cell line in the presence of 0.5 nM R1881 - cell viability counter screen (AID 1259242); also: nearly all actives have a fitted effect of over 45% in size
Method in brief: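 Viability of MDA-kb2 cells was multiplexed with the luciferase AR readout; after 16 hr with compounds and R1881 at 0.5 nM final, CellTiter-Fluor fluorescence was recorded.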

[4] = biological target: Estrogen receptor (Homo sapiens) (UniProt P03372); assay: qHTS assay to identify small molecule antagonists of the estrogen receptor alpha (ER-alpha) signaling pathway using the BG1 cell line in the presence of 0.1 nM 17-beta-estradiol (AID 1259244); also: nearly all actives have a fitted effect of over 50% in size
Chain of Estrogen receptor (Homo sapiens) (P03372 whole entry, looked up): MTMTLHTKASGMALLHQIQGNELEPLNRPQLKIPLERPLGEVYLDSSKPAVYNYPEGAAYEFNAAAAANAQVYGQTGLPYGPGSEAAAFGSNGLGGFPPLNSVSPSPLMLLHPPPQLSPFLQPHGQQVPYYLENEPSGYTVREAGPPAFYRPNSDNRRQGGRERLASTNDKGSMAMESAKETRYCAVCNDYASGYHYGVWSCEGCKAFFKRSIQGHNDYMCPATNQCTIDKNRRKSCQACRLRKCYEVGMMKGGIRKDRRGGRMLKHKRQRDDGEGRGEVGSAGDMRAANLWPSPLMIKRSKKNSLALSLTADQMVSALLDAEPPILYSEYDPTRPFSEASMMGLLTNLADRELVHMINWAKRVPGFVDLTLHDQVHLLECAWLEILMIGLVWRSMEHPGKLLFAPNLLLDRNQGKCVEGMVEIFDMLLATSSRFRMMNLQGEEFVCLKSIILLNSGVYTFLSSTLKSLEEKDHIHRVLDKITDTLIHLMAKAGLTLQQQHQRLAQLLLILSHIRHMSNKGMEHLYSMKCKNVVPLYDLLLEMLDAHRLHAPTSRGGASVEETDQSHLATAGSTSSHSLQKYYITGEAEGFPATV
Method in brief: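 Estradiol at 0.1 nM (final) stimulates the endogenous ER-alpha of VM7Luc4E2 cells carrying an ERE-driven luciferase; compounds are co-incubated 22 h at 37C and luciferase output quantified by luminescence.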

[5] = qHTS assay to identify small molecule HDAC inhibitors (AID 1259364);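 also: wild-type HCT-116 cells with endogenous class I/II HDAC activity; top concentration of the series differs between compounds; nearly all actives have a fitted effect of over 45% in size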
Method in brief: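 Read-out: luminescence of HDAC-Glo I/II reagent, 30 min RT, reflecting class I/II deacetylase activity in whole HCT-116 cells pre-exposed 2 h to DMSO-dissolved compounds.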

[6] = qHTS assay to identify small molecule HDAC inhibitors - cell viability counter screen (AID 1259365); also: series mostly up to about 92 µM; nearly all actives have a fitted effect of over 50% in size
Method in brief: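 HCT-116 (wild type), 1,500 cells/well, overnight 37C/5% CO2; compound in DMSO 2hr; CellTiter-Glo 30min RT; luminescence read.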

[7] = qHTS assay to identify small molecule agonists of the sonic hedgehog signaling (Shh) pathway - cell viability counter screen (AID 1259366); also: nearly all actives have a fitted effect of over 50% in size
Method in brief: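 CellTiter-Fluor fluorescence read-out, 1 hr at 37C, added after 23hr compound exposure. Cells: 3T3 Gli1-Luc, an NIH/3T3 clone with stably integrated Gli1-Luc reporter, plated 4hr before compound.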

[8] = qHTS assay to identify small molecule antagonists of the sonic hedgehog signaling (Shh) pathway - cell viability counter screen (AID 1259367); also: nearly all actives have a fitted effect of over 55% in size
Method in brief: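 Using CellTiter-Fluor, viability of Gli1-Luc reporter 3T3 cells is read by fluorescence in the wells used for the Shh luciferase assay. Treatment lasts 23 hr with conditioned medium, then reagent 1 hr at 37C.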

[9] = qHTS assay to identify small molecule phospholipidosis (PLD) inducers (AID 1259344; active = well fitted curve in the direction sought with a large enough effect; an effect the other way counts as inactive or inconclusive)
Method in brief: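 Fluorescent phospholipid staining (LipidTOX Red) measured by automated microscopy in fixed HepG2 cells after 24 h treatment; nuclei counterstained with Hoechst 33342; amiodarone as reference inducer.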
% is scaled to controls: 0 for no effect and ±100 for the full control effect.

NC(=O)Nc1ccccc1
inactive: Potency [1] | outcome [2] | Potency [3] | outcome [4] | Potency [5] | outcome [6] | Potency [7] | Potency [8]

CCN(Cc1ccncc1)C(=O)C(CO)c1ccccc1 (stereo not drawn)
inactive: Potency [1] | outcome [2] | Potency [3] | Potency [9] | Potency [5] | outcome [6] | Potency [7] | Potency [8]

CC(=O)CC(C)(C)C1CCCCC1
inactive: Potency [1] | outcome [2] | Potency [3] | outcome [4] | Potency [5] | outcome [6] | Potency [7] | Potency [8]

O=C(O)CN(CCOCCOCCN(CC(=O)O)CC(=O)O)CC(=O)O
inactive: cytotoxicity increase [1] -22.5% [at 0.29 µM] | activity change, negative = cytotoxicity [2] -0.0206% [at 0.349 µM] | viability change, negative = cytotoxic [3] 4.56% [at 0.349 µM] | Potency [9] | activity change, negative = inhibition [5] -0.631% [at 0.349 µM] | activity change, negative = cytotoxicity [6] 5.24% [at 0.349 µM] | viability change, negative = cytotoxic [7] -0.116% [at 0.349 µM] | viability change, negative = cytotoxic [8] 0.536% [at 0.349 µM]

CN(C(=O)c1c(O)c2ccccc2n(C)c1=O)c1ccccc1
inactive: Potency [1] | outcome [2] | Potency [3] | Potency [9] | Potency [5] | outcome [6] | Potency [7] | Potency [8]

CCCN(CCC)CCc1cccc2c1CC(=O)N2
inactive: Potency [1] | outcome [2] | Potency [3] | Potency [9] | Potency [5] | outcome [6] | Potency [7] | Potency [8]

Cc1ccc(C#N)cc1
inactive: Potency [1] | outcome [2] | Potency [3] | outcome [4] | Potency [5] | outcome [6] | Potency [7] | Potency [8]

COC(=O)CC(C)=O
inactive: Potency [1] | outcome [2] | Potency [3] | Potency [5] | outcome [6] | Potency [7] | Potency [8]

C1OCOCO1
inactive: Potency [1] | outcome [2] | Potency [3] | Potency [5] | outcome [6] | Potency [7] | Potency [8]

O=C(CCCN1CCN(c2ccccn2)CC1)c1ccc(F)cc1
inactive: Potency [1] | outcome [2] | Potency [3] | Potency [9] | outcome [6] | Potency [7] | Potency [8]

CN1CCC(=C2c3ccccc3CC(=O)c3sccc32)CC1
inactive: Potency [1] | outcome [2] | Potency [3] | outcome [4] | Potency [5] | outcome [6] | Potency [7] | Potency [8]

C[C@H]1C[C@@H](O)CC(C)(C)C1
inactive: Potency [1] | outcome [2] | Potency [3] | Potency [5] | outcome [6] | Potency [7] | Potency [8]

C1CN(CCOCCN2CCOCC2)CCO1
inactive: Potency [1] | outcome [2] | Potency [3] | outcome [4] | Potency [5] | outcome [6] | Potency [7] | Potency [8]

OCCOc1ccc(OCCO)cc1
inactive: Potency [1] | outcome [2] | Potency [3] | outcome [4] | Potency [5] | outcome [6] | Potency [7] | Potency [8]
